# Data: article PMC8384837, “Expanding the binding specificity for RNA recognition by a PUF domain”
# Positions count from the first letter of the chain named.
# Columns and labels:
# Assay in all cases: yeast three-hybrid, YBZ-1, SC-Leu-His + 0.5 mM 3-AT, 4 days
# Details in all cases: tags: N-Gal4 AD-HA kept; label: inside an RPR1-promoter hybrid RNA with tandem MS2 sites; ssRNA
# PUM1 PUF domain R4-HNV = PUM1 PUF domain R4-HNV (Homo sapiens, UniProt Q14671 828-1176, N971H;H972N;Q975V)
# Summary of the method: (§1)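 Pumilio-1 PUF domain libraries, randomized at the three base-contacting residues of each repeat, were co-expressed with matching RNA elements from a centromeric plasmid in strain YBZ-1, which carries a LexA–MS2 coat fusion and a HIS3 reporter. Transformants grew for four days on SC-Leu (input) or on SC-Leu-His + 0.5 mM 3-AT (selection), and the repeat regions were PCR-amplified and Illumina-sequenced. The interaction score is the log change in variant frequency from input to selection. That logarithm is base 2, with a pseudocount of 1 where a variant was absent.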
# PUM1 PUF domain R4-TPQ = PUM1 PUF domain R4-TPQ (Homo sapiens, UniProt Q14671 828-1176, N971T;H972P)
# Summary of the method: as §1
# PUM1 PUF domain R8-KWK = PUM1 PUF domain R8-KWK (Homo sapiens, UniProt Q14671 828-1176, N1122K;Y1123W;Q1126K)
# Summary of the method: as §1
# PUM1 PUF domain R4-EHD = PUM1 PUF domain R4-EHD (Homo sapiens, UniProt Q14671 828-1176, N971E;Q975D)
# Summary of the method: as §1
# PUM1 PUF domain R4-SMS = PUM1 PUF domain R4-SMS (Homo sapiens, UniProt Q14671 828-1176, N971S;H972M;Q975S)
# Summary of the method: as §1
# PUM1 PUF domain R7-KFN = PUM1 PUF domain R7-KFN (Homo sapiens, UniProt Q14671 828-1176, S1079K;N1080F;E1083N)
# Summary of the method: as §1
# PUM1 PUF domain R7-QCR = PUM1 PUF domain R7-QCR (Homo sapiens, UniProt Q14671 828-1176, S1079Q;N1080C;E1083R)
# Summary of the method: as §1
# PUM1 PUF domain R6-HWR = target: T1, PUM1 PUF domain R6-HWR (Homo sapiens, UniProt Q14671 828-1176, N1043H;Y1044W;Q1047R)
# T1 sequence: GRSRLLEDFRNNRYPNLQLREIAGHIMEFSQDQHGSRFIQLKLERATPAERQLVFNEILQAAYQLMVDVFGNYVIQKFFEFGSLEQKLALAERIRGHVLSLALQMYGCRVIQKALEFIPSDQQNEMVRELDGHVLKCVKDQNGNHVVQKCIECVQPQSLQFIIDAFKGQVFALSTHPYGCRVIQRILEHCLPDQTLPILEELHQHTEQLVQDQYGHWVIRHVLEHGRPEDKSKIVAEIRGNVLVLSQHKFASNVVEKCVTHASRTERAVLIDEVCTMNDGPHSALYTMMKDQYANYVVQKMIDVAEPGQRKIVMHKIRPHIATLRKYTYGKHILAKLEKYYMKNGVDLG
# Summary of the method: as §1
# PUM1 PUF domain R6-FWI = target: T2, PUM1 PUF domain R6-FWI (Homo sapiens, UniProt Q14671 828-1176, N1043F;Y1044W;Q1047I)
# T2 sequence: T1 sequence with H216F, R220I
# Summary of the method: as §1
# PUM1 PUF domain R3-RPR = PUM1 PUF domain R3-RPR (Homo sapiens, UniProt Q14671 828-1176, C935R;R936P;Q939R)
# Summary of the method: as §1
# Sequence of PUM1 PUF domain R4-HNV (Q14671 828-1176 N971H/H972N/Q975V): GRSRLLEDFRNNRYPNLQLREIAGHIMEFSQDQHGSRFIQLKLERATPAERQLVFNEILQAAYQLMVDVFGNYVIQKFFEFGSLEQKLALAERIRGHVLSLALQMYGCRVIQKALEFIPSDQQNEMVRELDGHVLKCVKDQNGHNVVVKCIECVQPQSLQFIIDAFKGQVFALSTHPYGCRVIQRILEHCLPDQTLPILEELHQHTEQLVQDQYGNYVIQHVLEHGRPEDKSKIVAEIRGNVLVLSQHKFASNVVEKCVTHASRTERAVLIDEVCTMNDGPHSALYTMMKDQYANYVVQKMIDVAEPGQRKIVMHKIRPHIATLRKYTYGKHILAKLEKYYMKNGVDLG
sequence,measurement,setting,value
GGCUAGAACUAGUGGAUCCCCCGGCGCCCGGCGGCUCGAGCCCGGGUAAGUGUACAUAGUCUGCAUGCCGCCGGGCGCCAUGCCUGCAGGUCGACUCUAGAAAACAUG,binding signal,PUM1 PUF domain R4-HNV,2.63 log2 enrichment (interaction score)
same,binding signal,PUM1 PUF domain R4-TPQ,3.39 log2 enrichment (interaction score)
GGCUAGAACUAGUGGAUCCCCCGGCGCCCGGCGGCUCGAGCCCGGGUAAGCGUAAAUAGUCUGCAUGCCGCCGGGCGCCAUGCCUGCAGGUCGACUCUAGAAAACAUG,binding signal,PUM1 PUF domain R8-KWK,6.96 log2 enrichment (interaction score)
GGCUAGAACUAGUGGAUCCCCCGGCGCCCGGCGGCUCGAGCCCGGGUAAGUGUAGAUAGUCUGCAUGCCGCCGGGCGCCAUGCCUGCAGGUCGACUCUAGAAAACAUG,binding signal,PUM1 PUF domain R4-TPQ,1.66 log2 enrichment (interaction score)
GGCUAGAACUAGUGGAUCCCCCGGCGCCCGGCGGCUCGAGCCCGGGUAAGUGUAUAUAGUCUGCAUGCCGCCGGGCGCCAUGCCUGCAGGUCGACUCUAGAAAACAUG,binding signal,PUM1 PUF domain R4-EHD,6.81 log2 enrichment (interaction score)
same,binding signal,PUM1 PUF domain R4-SMS,1.55 log2 enrichment (interaction score)
same,binding signal,PUM1 PUF domain R4-TPQ,4.97 log2 enrichment (interaction score)
GGCUAGAACUAGUGGAUCCCCCGGCGCCCGGCGGCUCGAGCCCGGGUAAGUCUAAAUAGUCUGCAUGCCGCCGGGCGCCAUGCCUGCAGGUCGACUCUAGAAAACAUG,binding signal,PUM1 PUF domain R7-KFN,3.14 log2 enrichment (interaction score)
same,binding signal,PUM1 PUF domain R7-QCR,3.59 log2 enrichment (interaction score)
GGCUAGAACUAGUGGAUCCCCCGGCGCCCGGCGGCUCGAGCCCGGGUAAGUGAAAAUAGUCUGCAUGCCGCCGGGCGCCAUGCCUGCAGGUCGACUCUAGAAAACAUG,binding signal,PUM1 PUF domain R6-HWR,1.35 log2 enrichment (interaction score)
same,binding signal,PUM1 PUF domain R6-FWI,3.65 log2 enrichment (interaction score)
GGCUAGAACUAGUGGAUCCCCCGGCGCCCGGCGGCUCGAGCCCGGGUAAGUGUAAUUAGUCUGCAUGCCGCCGGGCGCCAUGCCUGCAGGUCGACUCUAGAAAACAUG,binding signal,PUM1 PUF domain R3-RPR,5.3 log2 enrichment (interaction score)
GGCUAGAACUAGUGGAUCCCCCGGCGCCCGGCGGCUCGAGCCCGGGUAAGUGUAAAUAGUCUGCAUGCCGCCGGGCGCCAUGCCUGCAGGUCGACUCUAGAAAACAUG,binding signal,PUM1 PUF domain R4-EHD,3.48 log2 enrichment (interaction score)
same,binding signal,PUM1 PUF domain R4-SMS,2.84 log2 enrichment (interaction score)
same,binding signal,PUM1 PUF domain R3-RPR,1.87 log2 enrichment (interaction score)
same,binding signal,PUM1 PUF domain R6-HWR,7.48 log2 enrichment (interaction score)
same,binding signal,PUM1 PUF domain R8-KWK,5.56 log2 enrichment (interaction score)
